Source: PMC6212790, “How bacterial xenogeneic silencer rok distinguishes foreign from self DNA in its resident genome”
The full ranking holds about 33,000 sequences; the median of “e-score” is about -0.037, and the highest 2% start at about 0.34. The list comes from a sample in which the highest values are over-represented; it also holds similar and randomly drawn sequences.

What follows are sequences tested against T1, GST-Rok (full length) (Bacillus subtilis subsp. subtilis str. …, UniProt O34857 1-191) (assay: protein binding microarray; Rok is a gene silencer of Bacillus subtilis; high values mean tight binding). Conditions: protein: recombinant; tags: GST (pTH5325, pDEST15-Magic modified); dsDNA, one strand shown.
T1 sequence: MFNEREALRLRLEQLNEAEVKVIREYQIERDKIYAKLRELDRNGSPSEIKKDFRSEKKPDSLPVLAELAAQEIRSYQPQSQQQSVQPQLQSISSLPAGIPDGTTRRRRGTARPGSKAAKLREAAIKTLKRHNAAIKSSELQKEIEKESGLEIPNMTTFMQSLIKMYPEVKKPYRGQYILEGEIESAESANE
Outline: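 Each has a 25-mer constant primer and a 35-mer variable part from a de Bruijn sequence of order 10, covering every non-palindromic 8-mer at least 32 times (palindromic 16). Preference for each 8-mer is given as a rank-based, unitless enrichment score (E-score). Its range runs from 0.5 (most favored) to −0.5 (most disfavored).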

Sequence | binding signal
GTATCCTA | 0.13 E-score
TAATATAA | 0.236 E-score
GGTACAAC | -0.0759 E-score
CTACTAAC | 0.324 E-score
ACGTCAAG | 0.0301 E-score
ACATAACG | 0.157 E-score
GCACTCAA | -0.134 E-score
GACGACGC | 0.0038 E-score
ACATCTAC | 0.272 E-score
ATTAGTAG | 0.321 E-score
ATTTTACC | 0.351 E-score
GGCTGTAC | -0.102 E-score
AGGAGGAA | -0.159 E-score
AACTGTTC | 0.004 E-score
ATTATCTC | -0.0512 E-score
AGTATTAT | 0.358 E-score
AAAACTAC | 0.453 E-score
ATTATTAC | 0.382 E-score
CAAATATC | 0.285 E-score
CGATCTAA | -0.00615 E-score
CCCAGTAG | 0.151 E-score
CACCAGTA | -0.00869 E-score
ATACAATA | 0.359 E-score
GTTATTTA | 0.197 E-score
TACGACCA | -0.0634 E-score

Sequence | binding signal
TGATTCAA | -0.164 E-score
CGAGTTTC | 0.0534 E-score
CTGCGAGA | -0.11 E-score
AAATATAT | 0.429 E-score
ACTAGTAG | 0.426 E-score
AATATCTG | 0.268 E-score
CTTAATAC | 0.18 E-score
ATGTAGTG | 0.211 E-score
ATTAACTA | 0.398 E-score
GCTAGCTA | 0.156 E-score
CTGGTAGA | 0.335 E-score
AGTACTTG | 0.297 E-score
AACCACCT | -0.126 E-score
GTAACTAA | 0.304 E-score
CTGTAGAC | 0.117 E-score
ACTAGGCG | -0.156 E-score
CGGTGAAC | 0.00962 E-score
CACATCTC | 0.0106 E-score
GCAGACGC | -0.181 E-score
ATTGGTAC | 0.289 E-score
ATCTATTG | 0.282 E-score
TCCAGTCA | -0.0213 E-score
CAATATTC | 0.21 E-score
GAAGGTTA | -0.0133 E-score
ATAGGTAG | 0.41 E-score

Sequence | binding signal
AATACATG | 0.108 E-score
AGCTAGAT | 0.215 E-score
AATAGATA | 0.262 E-score
AATGTACT | 0.303 E-score
ATCTCTAG | -0.00242 E-score
AAGGTAGA | 0.288 E-score
ACGAGTTG | 0.149 E-score
ACGAACTG | 0.0336 E-score
CCACTAAG | -0.137 E-score
ATATGTAG | 0.391 E-score
GATACATA | 0.388 E-score
CCTAGCGA | -0.111 E-score
ACTTCGTC | -0.0747 E-score
ATCTAGCC | 0.178 E-score
CGAAAAGA | 0.00822 E-score
GATAAATA | 0.313 E-score
AGACTACG | -0.152 E-score
AGCAAAAG | -0.151 E-score
CAAGCGTA | -0.175 E-score
AAGCCTCT | -0.124 E-score
AGATTGGC | 0.136 E-score
ACCACTAG | 0.0844 E-score
ATGCGGCA | 0.0193 E-score
CAAACTAC | 0.43 E-score
CTATATAC | 0.341 E-score

Sequence | binding signal
TAAATGTA | 0.411 E-score
CGACTACG | -0.0988 E-score
GATAGTCA | 0.0302 E-score
AATAATAC | 0.332 E-score
AATACTAT | 0.359 E-score
GCTGTGAC | -0.0172 E-score
CTATAGAG | 0.0607 E-score
ACTATTAT | 0.386 E-score
GAGAGAGA | -0.124 E-score
ATACGATA | 0.366 E-score
CTATAAGA | 0.244 E-score
ACTAGTCC | 0.108 E-score
CAAAATAA | 0.0897 E-score
TACCAGCA | 0.135 E-score
ACAAACTA | 0.383 E-score
CGGCGAAG | 0.0313 E-score
TACTATAA | 0.439 E-score
ATTACTGC | 0.138 E-score
TCGTAGAA | 0.131 E-score
CCGCGTCG | 0.0351 E-score
ATAGGTAA | 0.223 E-score
ACTAACTA | 0.348 E-score
ACAAACTG | 0.127 E-score
CATATGTA | 0.338 E-score
GAAATCTA | 0.345 E-score

Sequence | binding signal
GTACATAC | 0.28 E-score
AGTTACTA | 0.345 E-score
CGGTAGAG | 0.0632 E-score
GATGGACC | -0.171 E-score
ACTAGTAC | 0.41 E-score
AAACTCTT | 0.188 E-score
CAGCTAGA | 0.0847 E-score
CAAATCTC | 0.0513 E-score
ACGAAACA | 0.0691 E-score
ACGGTAAA | 0.349 E-score
CACTATCA | 0.219 E-score
GCGAGAAA | -0.035 E-score
ACTAAAAT | 0.406 E-score
CTGCTTTA | 0.0813 E-score
CACTGACA | -0.161 E-score
ACTATAGG | 0.0843 E-score
GGGAAGTA | 0.17 E-score
GTGCTATA | 0.147 E-score
GTAATACA | 0.247 E-score
CCTACCAC | 0.224 E-score
CTTGTATA | 0.219 E-score
ATACTAAT | 0.378 E-score
CAATACTA | 0.261 E-score
AATAAGAA | 0.209 E-score
AGAACTAC | 0.327 E-score

Sequence | binding signal
AGTTTCTA | 0.402 E-score
AATACAGA | 0.0991 E-score
CATAATCA | 0.164 E-score
CGCGGTAA | 0.147 E-score
ACTCCTAT | 0.122 E-score
AAATATAA | 0.253 E-score
GAATTCTA | 0.357 E-score
ATATAGGG | -0.0461 E-score
ATGTATAG | 0.244 E-score
ACGGTATA | 0.252 E-score
ACTACCAA | 0.305 E-score
CTAGTTAC | 0.418 E-score
ACGACATG | 0.136 E-score
AGTATACT | 0.338 E-score
AACGACAG | 0.0268 E-score
ACTAGTAA | 0.382 E-score
AAAATACC | 0.373 E-score
AATAATGT | 0.222 E-score
ATATTAAG | 0.275 E-score
AATAGTAT | 0.292 E-score
ACCAGCCG | 0.0494 E-score
CAGAAATA | 0.303 E-score
CAAATACC | 0.126 E-score
ACAAGACG | -0.0878 E-score
CTGTTATA | 0.308 E-score

Sequence | binding signal
CAGTAGGC | -0.157 E-score
ACTTATAA | 0.28 E-score
ACATACTG | 0.141 E-score
AAAGTACG | 0.22 E-score
ATAAATTG | 0.336 E-score
AAATGTAG | 0.297 E-score
CAACTATA | 0.307 E-score
GCGACTTA | 0.0295 E-score
ACTAACTG | 0.163 E-score
AAAAGTTC | 0.114 E-score
AAGTCTGG | -0.0136 E-score
CGAAACTC | -0.0462 E-score
ACAAAACT | 0.085 E-score
AAACTACA | 0.408 E-score
AACTTCGG | -0.044 E-score
CGTCGCGC | 0.0557 E-score
ACCTTGCG | -0.00332 E-score
GTAGAAGA | 0.247 E-score
AGTCAATA | 0.322 E-score
GTAGTAAA | 0.348 E-score
GTCTACAA | 0.11 E-score
AAATACAG | 0.264 E-score
